What all share (experiment): protein-binding microarray (PBM); PBM: ~300 nM protein, 6 mM HEPES pH 7.8, 80 mM KCl, 0.5 mM EDTA, 0.5 mM EGTA, 6% glycerol, 35 ng/ul poly-dIdC, 1% milk, 1 h, room temperature; Ap Aiptasia and Nv Nematostella (sea anemones) / Co Capsaspora / Aq Amphimedon (sponge) / Dm Drosophila / Hu human; RHD is the Rel homology domain; high values mean tight binding
Details in all cases: dsDNA, one strand shown

In assay [1] the target is T1, GST-Ap-NF-kB RHD (Exaiptasia pallida (Aiptasia), UniProt A0A913YAJ5 2-422).
T1 sequence: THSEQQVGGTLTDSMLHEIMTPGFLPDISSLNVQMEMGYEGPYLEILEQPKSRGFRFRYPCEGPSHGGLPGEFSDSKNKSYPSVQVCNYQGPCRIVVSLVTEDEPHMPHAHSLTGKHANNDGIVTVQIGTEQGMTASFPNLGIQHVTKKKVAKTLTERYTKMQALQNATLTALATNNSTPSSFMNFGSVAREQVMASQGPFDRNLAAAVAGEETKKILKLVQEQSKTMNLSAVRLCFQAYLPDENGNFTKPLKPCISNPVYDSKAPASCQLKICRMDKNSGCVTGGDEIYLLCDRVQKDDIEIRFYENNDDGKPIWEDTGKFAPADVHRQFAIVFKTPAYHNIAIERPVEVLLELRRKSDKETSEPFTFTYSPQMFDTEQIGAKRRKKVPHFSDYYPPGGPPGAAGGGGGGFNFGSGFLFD

Assay [2] addresses T2, GST-Nv-NF-kB (Cys allele) (Nematostella vectensis, UniProt E5G601 2-411).
T2 sequence: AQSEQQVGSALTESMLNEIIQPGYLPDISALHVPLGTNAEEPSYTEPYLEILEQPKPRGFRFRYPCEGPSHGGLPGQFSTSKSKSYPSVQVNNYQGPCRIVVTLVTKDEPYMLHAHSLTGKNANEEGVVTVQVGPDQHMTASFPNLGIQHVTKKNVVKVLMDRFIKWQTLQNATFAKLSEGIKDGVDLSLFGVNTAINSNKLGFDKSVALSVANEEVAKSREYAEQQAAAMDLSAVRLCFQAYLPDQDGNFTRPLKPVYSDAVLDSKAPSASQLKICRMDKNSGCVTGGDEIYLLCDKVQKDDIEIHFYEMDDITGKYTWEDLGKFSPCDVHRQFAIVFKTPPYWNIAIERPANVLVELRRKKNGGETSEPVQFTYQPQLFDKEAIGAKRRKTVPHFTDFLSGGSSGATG

The target of assay [3] is T3, GST-Dm-Relish (Drosophila melanogaster, UniProt Q94527 99-473).
T3 sequence: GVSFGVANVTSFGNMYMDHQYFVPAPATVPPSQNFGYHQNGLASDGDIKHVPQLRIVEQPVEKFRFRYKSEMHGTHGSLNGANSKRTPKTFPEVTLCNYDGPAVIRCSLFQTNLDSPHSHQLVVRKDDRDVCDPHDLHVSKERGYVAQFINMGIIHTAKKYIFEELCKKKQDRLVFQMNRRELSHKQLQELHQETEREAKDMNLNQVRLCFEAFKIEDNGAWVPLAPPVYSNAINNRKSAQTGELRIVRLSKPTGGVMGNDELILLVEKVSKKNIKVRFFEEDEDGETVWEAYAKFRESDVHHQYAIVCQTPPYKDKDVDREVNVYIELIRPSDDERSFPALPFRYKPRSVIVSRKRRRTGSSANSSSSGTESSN

The target of assay [4] is T4, GST-Aq-NF-kB (Amphimedon queenslandica, UniProt A9Y5G7 2-389).
T4 sequence: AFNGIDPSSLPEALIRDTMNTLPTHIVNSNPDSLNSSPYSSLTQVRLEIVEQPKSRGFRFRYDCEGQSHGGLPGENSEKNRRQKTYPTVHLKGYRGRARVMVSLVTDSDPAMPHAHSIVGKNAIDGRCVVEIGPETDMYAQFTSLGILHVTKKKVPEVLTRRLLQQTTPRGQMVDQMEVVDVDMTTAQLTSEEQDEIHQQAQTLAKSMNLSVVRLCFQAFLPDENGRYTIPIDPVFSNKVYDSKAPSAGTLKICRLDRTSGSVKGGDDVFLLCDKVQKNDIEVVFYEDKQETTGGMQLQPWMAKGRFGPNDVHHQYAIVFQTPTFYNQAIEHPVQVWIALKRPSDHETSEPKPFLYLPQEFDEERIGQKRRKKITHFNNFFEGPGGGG

For the sequence “CCGATTAACATCACGGAAAACCCTGATGTTAATCGGGTCTTGATTCGCTTGACGCTGCTG”, the binding signal is 2.23 z-score in assay [1], 2.07 z-score in assay [2], 3.69 z-score in assay [3] and 4.81 z-score in assay [4].
On the same counts, the results for “CCGATTAACATCAGGAATAACCCTGATGTTAATCGGGTCTTGATTCGCTTGACGCTGCTG” are 1.87 z-score, 2.62 z-score, 3.23 z-score and 5.81 z-score.
Turning to “CCGATTAACATCAGGAAAAGCCCTGATGTTAATCGGGTCTTGATTCGCTTGACGCTGCTG”, the binding signal in assay [1] came to 2.12 z-score; in assay [2], 1.89 z-score; in assay [3], 4.12 z-score; in assay [4] it was 4.95 z-score.
“CCGATTAACATCAGGAAACTACCTGATGTTAATCGGGTCTTGATTCGCTTGACGCTGCTG”: the binding signal in assay [1] was determined as 1.63 z-score; in assay [2], 2.51 z-score; in assay [3] it was 4.48 z-score; in assay [4] it was 4.72 z-score.
Take “CCGATTAACATCAGGGACAGCCCTGATGTTAATCGGGTCTTGATTCGCTTGACGCTGCTG”: the binding signal worked out at 3.43 z-score in assay [1], 4.69 z-score in assay [2], 2.23 z-score in assay [3] and 6.35 z-score in assay [4].
Turning to “CCGATTAACATCAGAGAAGTCCCTGATGTTAATCGGGTCTTGATTCGCTTGACGCTGCTG”, the binding signal in assay [1] is 5.7 z-score; in assay [2], 6.22 z-score; in assay [3] it was 4.44 z-score; in assay [4], 5.93 z-score.
Consider “CCGATTAACATCAGAAATCCCGATGATGTTAATCGGGTCTTGATTCGCTTGACGCTGCTG”, for which the binding signal in assay [1] is 3.14 z-score; in assay [2], 2.98 z-score; in assay [3] it was 3.98 z-score; in assay [4] it was 2.24 z-score.
On to “CCGATTAACATCAGGGGTTCCACTGATGTTAATCGGGTCTTGATTCGCTTGACGCTGCTG”, for which the binding signal in assay [1] came to 2.77 z-score; in assay [2], 2.46 z-score; in assay [3] it was 5.79 z-score; in assay [4] it was 3.97 z-score.
For the sequence “CCGATTAACATCAAAAAAAGTCCTGATGTTAATCGGGTCTTGATTCGCTTGACGCTGCTG”, the binding signal in assay [1] was 1.18 z-score; in assay [2] it was 1.72 z-score; in assay [3] it was 5.69 z-score; in assay [4] it was 4.05 z-score.
On the same counts, the results for “CCGATTAACATCAATGGGTTTTCTGATGTTAATCGGGTCTTGATTCGCTTGACGCTGCTG” are 1.73 z-score, 1.21 z-score, 2.88 z-score and 1.85 z-score.
As for “CCGATTAACATCAGGGATTCCAATGATGTTAATCGGGTCTTGATTCGCTTGACGCTGCTG”, the binding signal in assay [1] was found to be 1.68 z-score; in assay [2], 1 z-score; in assay [3] it was 5.16 z-score; in assay [4], 1.78 z-score.
On to “CCGATTAACATCATTAGGGTATTTGATGTTAATCGGGTCTTGATTCGCTTGACGCTGCTG”, for which the binding signal in assay [1] was found to be 2.55 z-score; in assay [2] it was 3.98 z-score; in assay [3], 1.47 z-score; in assay [4] it was 3.54 z-score.
Turning to “CCGATTAACATCAGGGAGAGCCCTGATGTTAATCGGGTCTTGATTCGCTTGACGCTGCTG”, the binding signal in assay [1] worked out at 3.06 z-score; in assay [2] it was 3.59 z-score; in assay [3], 1.82 z-score; in assay [4] it was 6.26 z-score.
For the sequence “CCGATTAACATCAGGGGTTTAACTGATGTTAATCGGGTCTTGATTCGCTTGACGCTGCTG”, the binding signal in assay [1] worked out at 2.44 z-score; in assay [2] it was 2.32 z-score; in assay [3] it was 3.3 z-score; in assay [4] it was 3.04 z-score.
For “CCGATTAACATCAGGAATCCCACTGATGTTAATCGGGTCTTGATTCGCTTGACGCTGCTG”, the binding signal was determined as 1.73 z-score in assay [1], 1.37 z-score in assay [2], 8.1 z-score in assay [3] and 1.75 z-score in assay [4].
In the case of “CCGATTAACATCAGGACAATCCCTGATGTTAATCGGGTCTTGATTCGCTTGACGCTGCTG”, the binding signal in assay [1] is 2.22 z-score; in assay [2] it was 2.68 z-score; in assay [3], 2.5 z-score; in assay [4] it was 5.09 z-score.
In the case of “CCGATTAACATCAAGGGTTTTCCTGATGTTAATCGGGTCTTGATTCGCTTGACGCTGCTG”, the binding signal in assay [1] worked out at 3.57 z-score; in assay [2] it was 3.39 z-score; in assay [3], 4.7 z-score; in assay [4], 5.2 z-score.
